TDP-43 yeast inh – inhibitors of TDP-43 toxicity in yeast; TDP-43 expressing yeast growth rescue, BacTiter-Glo, 24 h; Potency, µM (series often up to 46.1 µM), most hits filed as activators; hit rate 1.8% among 410,000; AID 652104; also: nearly all actives have a fitted effect of over 50% in size
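Yeast expressing TDP-43 (pregrown in raffinose, seeded at OD600=0.02 in galactose medium) exposed to compounds 24 hr at 30 deg C. Growth read by BacTiter-Glo luminescence; rescue of toxicity appears as increased signal.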
aSyn yeast inh – inhibitors of alpha-synuclein toxicity in yeast; Yeast expressing alpha-synuclein, growth rescue, BacTiter-Glo, 24 h; Potency, µM (top dose mostly 46.1 µM), actives largely listed as activators; hit rate 0.14% among 370,000; AID 652106; also: nearly all actives have a fitted effect of over 65% in size
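Galactose-induced alpha-syn yeast (OD600=0.02, raffinose-pregrown) + pinned cpd, 24 hr, 30 deg C; growth by BacTiter-Glo luminescence. Growth restoration scores as activation.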
MBNL1-CUG inh – blocks human MBNL1 binding to CUG repeat RNA | hit rate 0.036% among 280,000 | AID 2675 | Q9NR56 | TR-FRET MBNL1-His/biotin-(CUG)12 binding, 665/545 ratio | Potency, µM (titrated, usually from 57.5 µM), hits mostly inhibitors; active = well fitted inhibition curve with a large enough effect in the signal ratio, with a control signal flat, not every such curve was filed as active; inconclusive = small, poorly fitted or top-dose-only effect, or effect the other way, or a change in a side signal; inactive = no such curve, though single readings can be large or run the other way; the % refers to the signal ratio
Target sequence (Q9NR56 whole entry, looked up): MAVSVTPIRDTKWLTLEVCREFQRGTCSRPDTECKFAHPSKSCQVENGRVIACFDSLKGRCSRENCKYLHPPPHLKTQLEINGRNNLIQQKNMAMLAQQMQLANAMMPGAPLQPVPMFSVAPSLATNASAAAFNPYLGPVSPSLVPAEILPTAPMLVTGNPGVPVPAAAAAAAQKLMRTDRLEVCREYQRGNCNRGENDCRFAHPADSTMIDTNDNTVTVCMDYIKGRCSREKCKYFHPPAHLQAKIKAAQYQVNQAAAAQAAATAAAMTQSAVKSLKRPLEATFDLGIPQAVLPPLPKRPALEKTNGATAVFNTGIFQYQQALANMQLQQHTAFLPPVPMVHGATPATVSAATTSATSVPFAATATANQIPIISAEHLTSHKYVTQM
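His-tagged MBNL1 binding to biotinylated (CUG)12 RNA was measured by TR-FRET using terbium anti-His antibody (0.055 ng/ul final) and streptavidin-XL665 (5 nM final). Compounds were titrated 92 nM to 58 uM; 60 min at room temperature.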
Abeta rescue – A-beta toxicity reversal in yeast | Potency, µM (series often up to 46.1 µM), most hits filed as activators | yeast expressing A-beta42, growth rescue, OD600, 48 h; response scale: 0% DMSO, 100% iron-clioquinol control | hit rate 0.063% among 410,000; also: nearly all actives have a fitted effect of over 55% in size
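Growth rescue measured by 600 nm absorbance after 48 h yeast culture at 30 C with compound. Values normalized between DMSO and an equimolar ferric chloride plus clioquinol control.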
FUS yeast rescue – suppressors of FUS proteinopathy in yeast; Potency, µM (titrated, usually from 76.6 µM), usual class: activators; S. cerevisiae FUS-expressing, growth rescue, OD600, 24 h; hit rate 0.24% among 390,000; AID 1347120; also: nearly all actives have a fitted effect of over 55% in size
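Steps: raffinose overnight preculture; dilution to OD 0.005 in 2% galactose minimal medium; compound addition (concentration series); 24hr at 30C, 99% humidity; absorbance read at 600 nm.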
Glioma ERSR ind – inducers of ER stress response in human glioma cells | U87-MG GRP78 promoter luciferase reporter, 16 h | Potency, µM, usual class: activators | hit rate 0.02% among 420,000; also: series mostly up to about 76 µM; nearly all actives have a fitted effect of over 35% in size
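Stably transfected U87-MG glioma cells carrying a GRP78-based luciferase sensor; 16 h compound incubation. Luminescence end-point read 10 min after Bright-Glo addition at room temperature.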
A number is an active result; 0 = inactive; ? = inconclusive; - = no result shown; ! = not active in a repeat; [ ] = remark or other dose. The list is not random: actives were taken first. Their share in the collection is about 2%. Unless noted, calls follow the shape of the dose curve; as a rule, active = well fitted curve in the direction sought with a large enough effect; inconclusive = small, poorly fitted or top-dose-only effect, or another doubt; inactive = no such curve, though single readings can be large; an effect the other way counts as inactive or inconclusive.

SMILES	TDP-43 yeast inh	aSyn yeast inh	MBNL1-CUG inh	Abeta rescue	FUS yeast rescue	Glioma ERSR ind
CCC1CCCCN1S(=O)(=O)c1ccc2c(c1)CCCN2C(C)=O (configuration not stated)	?	-	-	0	0	0
CCOCCCNC(=S)N1CCN(c2nc(-c3ccccc3)cs2)CC1	20µM	0	0	?	0	0
O=C(c1ccc(Cn2cnnn2)cc1)N1CCOc2ccc(C(O)C3CCCCC3)cc2C1 (configuration not stated)	-	-	-	-	-	0
S=c1[nH]c2ccccc2n2cccc12	13µM	0	?	11µM	0	0
O=S1OC(c2ccccc2)c2cc(Cl)ccc21 (configuration not stated)	13µM	0	-	0	0	0
COc1ccc(-n2c(SCC(=O)O)nc3sc4c(c3c2=O)CCC4)cc1	0	0	0	0	0	0
O=C(NCCc1csc(-c2ccc(F)cc2)n1)c1cccs1	11.2µM	-	-	0	0	0
Cc1c(C(=O)N(C)C2CCOC2)cnn1-c1ncc2c(n1)-c1ccccc1CCC2 (configuration not stated)	-	-	-	-	-	0
COCc1c(C(=O)NCC2CCCN(C)C2)cnn1-c1ncc2c(n1)-c1ccccc1CCC2 (configuration not stated)	-	-	-	-	-	0
COc1ccc(N2CCN(C(=O)Oc3ccc([N+](=O)[O-])cc3)CC2)cc1	?	0	-	0	0	-
COCC(=O)Nc1cc(C(=O)N2CC3CC4CC(C3)CC2C4)c2c(c1)nc(-c1ccncc1)n2C	-	-	-	-	-	0
Cc1occc1C(=O)Nc1cccc(-c2nc(CNC(=O)c3cccc(C#CC(C)(C)O)c3)c(C)o2)c1	-	-	-	-	-	0
CC[C@@]1(c2ccccc2)C(=O)N(C(=O)OC)N1C(=O)OC	0	0	0	0	0	0
CCN(CC)C(=O)CC[C@H]1CC[C@]2(CCCN(Cc3ccc(OC)cc3)C2)O1	-	-	-	-	0	-
S=C(Nc1ccccc1)OC1CCC12CCC(c1ccccc1)CC2 (configuration not stated)	-	-	-	-	0	-
COC(=O)c1ccc(OCC2c3cc(OC)c(OC)cc3CCN2C(=O)c2ccc(OC)cc2)cc1 (configuration not stated)	35µM	0	-	0	?	0
CC(C)c1c(C(=O)NCC2(N3CCOCC3)CCCC2)cnn1-c1nccc(-c2cccs2)n1	-	-	-	-	-	0
COc1cc(=O)n2c(c1C(=O)NCc1ccco1)CCN(Cc1cccc(C(F)(F)F)c1)CC2	-	-	-	-	-	0
CS(=O)(=O)N1CCN(/[N+]([O-])=N/Oc2ccc([N+](=O)[O-])cc2[N+](=O)[O-])CC1 (tested in a mixture with another compound)	-	0	-	-	-	0
CC(C)S(=O)(=O)c1oc(-c2cccs2)nc1S(=O)(=O)c1ccc(F)cc1	8.91µM	-	-	0	0	0
Cc1ccc(-c2nc3scc(CCNC(=O)c4cccc(Br)c4)n3n2)cc1	11.2µM	-	-	0	0	0
O=C(Nc1ccc2c(c1)OCCO2)c1cnn(-c2ccccc2)n1	18µM	0[1.84 µM]	-	0	0	0
Cc1cccc(Cn2cnc3c(cnn3C(C)(C)C)c2=O)c1	-	-	-	-	-	0
COc1cc(=O)n2c(c1C(=O)NCc1nccs1)CCN(Cc1ccccc1F)CC2	-	-	-	-	-	0
Cc1nn(Cc2ccc(C(=O)Nc3ccccc3C(F)(F)F)o2)c(C)c1Br	12.6µM	-	0	0	0	0
SMILES	TDP-43 yeast inh	aSyn yeast inh	MBNL1-CUG inh	Abeta rescue	FUS yeast rescue	Glioma ERSR ind
COC(=O)c1cc(CNC(=O)c2ccccc2OC)cc(NC(=O)c2ccccc2F)c1	-	-	-	-	-	0
O=C(Nc1nccs1)c1cc(-c2ccccc2)nc2ccccc12	14µM	0	-	0	0	0
CC1CCCN(CCOCCOc2ccc(Cl)cc2Br)C1 (configuration not stated)	0	0	0	0	7.08µM	0
COCc1cccc(-c2csc(C(O)c3ccc(F)c(OC)c3)n2)c1 (configuration not stated)	?	0	-	?	0	0
CCc1ccccc1NC(=O)c1cnn(-c2ccccc2)c1C	14.1µM	0	0	0	0	0
Cc1ccc(C)c(NC(=S)NNc2ccc(F)cc2F)c1	13µM	0	0	?	?	0
CCOC(=O)C1=NNC(C(=O)c2ccc(Cl)cc2)C1c1ccc(OC)cc1 (configuration not stated)	?	0	0	0	0	0
CCc1ccc(NC(=O)c2noc3c2CCC3)cc1	11µM	0	0	0	0	0
Cc1[nH]n(-c2ccccc2)c(=O)c1/C=N/N1C(=O)c2cccc3cccc(c23)C1=O	18µM	?	?	?	0	0
Oc1c(N=Nc2ccc(F)cc2)ccc2ccccc12	0	0	0	0	0	0
Cc1ccc(CNC(=O)c2ccc(-c3nc(CN4CCc5ccccc54)c(C)o3)cc2)cc1	0	0	-	0	0	0
Cc1cnc(C)c(-c2cc(F)cc3c2OC(CNC(=O)Cc2c(C)noc2C)C3)n1 (configuration not stated)	-	-	-	-	-	0
CC(=O)Nc1c(NC(C)C)c2ccccc2oc1=O	0	0	0	0	0	0
O=C(Cc1cccc2ccccc12)NNC(=O)c1cccs1	0	0	0	0	0	0
Cc1cc(NC(=O)c2ccccc2O)nc(C)n1	0	0	0	0	0	0
O=C(CSC1=NNC(c2ccccn2)S1)Nc1ccccc1 (configuration not stated)	13µM	0	0	?	0	0
CCC(C)CNC(=O)CN1C(=O)C2CCCCN2C(=O)c2ccccc21 (configuration not stated)	-	-	-	-	0	-
CC(=O)c1sc(=S)n(Cc2ccccc2)c1C	13µM	0	0	0	0	0
COc1ccc(CCNc2nc(-c3sc(C)nc3C)cs2)cc1OC	22µM	0	?	0	0	0
S=C1N(c2ccccc2)C(c2ccc(Br)cc2)N2CCCN12 (configuration not stated)	13µM	0	0	0	0	0
Fc1ccc(CNc2ncnc3onc(-c4ccc(F)cc4)c23)cc1	12.6µM	0	-	0	0	0
COc1ccc(N2CCN(C(=O)c3ccc(COc4ccc([N+](=O)[O-])cc4)o3)CC2)cc1	11.2µM	0	?	0	-	0
CCOc1cc(C2NN=C(c3ccccc3)S2)ccc1OCc1ccc(F)cc1 (configuration not stated)	14µM	0	0	0	0	0
CN1C(C(=O)N2CCc3ccccc3C2)=CC(c2ccc(F)cc2)=NS1(=O)=O	13µM	0	0	0	0	0
CCNC(=O)c1cc2c(c(-c3cccc(-c4cccc(C(=O)N(C)C)c4)c3)n1)[C@H](CCO)N(S(=O)C(C)(C)C)C2 (some centres not stated)	0	0	-	0	0	0
Cc1ccc(NC(=O)C2CCCN(c3nnc(-n4cccc4)s3)C2)cc1C (configuration not stated)	-	-	-	-	0	-
CNc1c(C(=O)O)ccc2c1C(=O)c1ccccc1C2=O	0	0	?	0	0	0
COc1nccnc1NS(=O)(=O)c1ccc(NC(=O)c2ccc(F)cc2)cc1	0	0	0	0	0	0
